Experimental data: PubChem BioAssay AID1649 (The Scripps Research Institute Molecular Screening Center, 2009)
The other results are listed elsewhere or left out. A number with no mark means an inactive call. The source made the active and inactive calls. Rule as the data show it: active = activation above about 33%; inactive = the rest.

Assay: NPY-Y2 potentiators or agonists, counter-screen for NPY-Y1 potentiator project, cell-based, fluorescence (AID 1649)
Details: HEK293-CNG cells, membrane-potential fluorescence (FLIPR), 1536-well; at 3.6 µM; hits give high values

Row | Compound | activation
1 | O=C(Nc1ccc2c(c1)CCC2)c1cccc(S(=O)(=O)Nc2ccccc2Cl)c1 | -2.29%
2 | CC(=O)c1ccc(NC(=O)C2CC(=O)Nc3nc4ccccc4n32)cc1 (stereo unspecified) | 22.9%
3 | COCCn1nnnc1C(c1ccccc1Cl)N1CCN(c2ccccc2OC)CC1 (stereo unspecified) | -5.69%
4 | Cc1ccccc1NCC(=O)N/N=C\c1ccc([N+](=O)[O-])s1 | 26.6%
5 | Cc1cccc(OCC(O)CN2CCN(CCN3C(=O)c4cccc5cccc(c45)C3=O)CC2)c1C (stereo unspecified) | 49.7% (active)
6 | CCn1c2ccccc2c2cc(NC(=O)Nc3ccc([N+](=O)[O-])cc3C)ccc21 | 20.9%
7 | O=[N+]([O-])c1cc(Cl)cc(/C=N/NC(=S)Nc2cc(S(=O)(=O)N3CCOCC3)ccc2Cl)c1O | 64.8% (active)
8 | CC1=C/C(=N\OS(=O)(=O)c2ccccc2)C=CC1=O | 35.6% (active)
9 | CN1C(=O)c2ccccc2C(C(=O)NCCCN2CCCC2)C1c1c[nH]c2ccccc12 (stereo unspecified) | -3.74%
10 | COC(=O)c1sc(-c2ccc(C(C)(C)C)cc2)cc1NC(=O)/C=C/C(=O)O | 26.2%
11 | CSc1nc(-c2ccco2)nn1C(=O)c1ccccc1Cl | 18.9%
12 | O=C(Nc1ccccc1C(F)(F)F)c1cc(-c2ccc(O)cc2)on1 | -13.4%
13 | COC(=O)c1ccc(NC(=O)CN(c2ccc(C)cc2)S(=O)(=O)c2c(C)n[nH]c2C)cc1 | 27.7%
14 | N#Cc1ccc(C(=O)Nc2nc(-c3cccs3)c(C(=O)C(F)(F)F)s2)cc1 | -11.7%
15 | O=C1/C(=C/c2coc3ccc(O)cc3c2=O)SC(=S)N1c1ccccc1 | 17.4%
16 | O=C(c1cccs1)N1CCN(C(=O)N2CCOCC2)CC1 | -5.13%
